Shown are actives, neighbours in structure and some others; about 19% of the full set was active somewhere.
DT40 TDP1 no CPT: qHTS for Inhibitors of human tyrosyl-DNA phosphodiesterase 1 (TDP1): qHTS in cells in absence of CPT | DT40 Tdp1-/- hTDP1 cells, no CPT, ATP luminescence, 48 h | Potency, µM (doses to about 46.2 µM), actives largely listed as inhibitors | actives 15% (n = 420,000); note: nearly all actives have a fitted effect of over 55% in size
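Chicken DT40 Tdp1-/- cells stably complemented with human TDP1 were seeded at 400 cells/well with DMSO in place of 20 nM camptothecin. After compound pinning, cells grew at least 48 hr at 37 °C; viability read by CellTiter-Glo luminescence.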
HT1080-NT tox: qHTS for induction of synthetic lethality in tumor cells producing 2HG: qHTS for the HT-1080-NT fibrosarcoma cell line; HT-1080-NT fibrosarcoma viability, CellTiter-Glo ATP luminescence, 48 h; actives 1.6% (n = 360,000); AID 686970, 2013; Potency, µM (titrated, usually from 46.1 µM), actives largely listed as cytotoxic;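 note: NT is the 2HG producing partner of a matched IDH1 knockdown line; nearly all actives have a fitted effect of over 55% in size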
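Viability of the 2HG-overproducing fibrosarcoma line after 48 hours of compound exposure at 37 degrees C was determined by luminescence with CellTiter-Glo, and concentration-effect curves were then fitted and categorized.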
DT40 TDP1 CPT: qHTS for Inhibitors of human tyrosyl-DNA phosphodiesterase 1 (TDP1): qHTS in cells in presence of CPT | chicken DT40 Tdp1-/-;hTDP1 cells + 20 nM CPT, ATP luminescence, 48 h | Potency, µM (top dose mostly 46.2 µM), hits mostly inhibitors | actives 12% (n = 420,000); note: nearly all actives have a fitted effect of over 55% in size
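Chicken DT40 Tdp1-/- cells stably complemented with human TDP1 were seeded at 400 cells/well in medium containing 20 nM camptothecin, exposed to pin-transferred compounds, and grown at 37 °C for at least 48 hr. Viability was read as ATP luminescence.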
IL1B secr inh: qHTS for Inhibitors of Inflammasome Signaling: IL-1-beta AlphaLISA Primary Screen. activity change, % at 57.5 µM. actives 4.7% (n = 360,000). THP-1 LPS/ATP IL-1B secretion, AlphaLISA, 16 h; stronger effect = lower value; in the data active = activity change below about -50%; inconclusive = mostly about -30% to -49%
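THP-1 cells pretreated 1 hr with compounds (up to 57.5 uM final), then stimulated with LPS (250 ng/mL final) plus ATP (1.25 mM final); secreted IL-1B measured by AlphaLISA after 16 hr, decreased signal indicating inhibition.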
HT1080 IDH1KD tx: qHTS for induction of synthetic lethality in tumor cells producing 2HG: qHTS for the HT-1080-IDH1KD cell line; HT-1080 IDH1 knockdown viability, ATP luminescence, 48 h; Potency, µM (series often up to 46.1 µM), usual class: cytotoxic; actives 2% (n = 360,000)
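Using the IDH1-knockdown HT-1080 line run in the same batch and compound series as the NT line, viability after 48 h at 37 °C was determined by CellTiter-Glo luminescence and expressed as % activity.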
ELG1 DNA repair: qHTS screen for small molecules that inhibit ELG1-dependent DNA repair in human embryonic kidney (HEK293T) cells expressing luciferase-tagged ELG1; HEK293T ELG1-luciferase reporter, luminescence, 16 h; DNA damage induced by 5-fluorouridine; Potency, µM (top dose mostly 46.1 µM), most hits filed as inhibitors; actives 2.3% (n = 330,000); note: nearly all actives have a fitted effect of over 55% in size
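In this reporter screen, reduction of luminescence relative to DMSO vehicle indicated activity. Compounds and 5-fluorouridine were added together to 2,000 cells per well, incubated for 16 hr at 37 °C, then developed with ONE-Glo.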
Each line names hits and unclear results; the compound was inactive in the other large screens; ! = not active in a repeat. Unless noted, calls come from the whole dose curve; as a rule, active = well fitted curve in the direction sought with a large enough effect; inconclusive = small, poorly fitted or top-dose-only effect, or another doubt; inactive = no such curve, though single readings can be large; an effect the other way counts as inactive or inconclusive.

CN(C)S(=O)(=O)c1cc(NC(=O)C2=COCCO2)ccc1Cl	none
CCc1cc(C(=O)N=Nc2c(O)[nH]c3c(Br)cc(Br)cc23)c2ccccc2n1	DT40 TDP1 no CPT inconclusive, HT1080-NT tox inconclusive, DT40 TDP1 CPT 21µM, ELG1 DNA repair inconclusive
O=C(CSc1nc2c([nH]c3ccccc32)c(=O)n1-c1cccc(Cl)c1)N1CCOCC1	DT40 TDP1 no CPT 14.6µM!, HT1080-NT tox inconclusive, DT40 TDP1 CPT 18.4µM!, HT1080 IDH1KD tx inconclusive, ELG1 DNA repair inconclusive
CCCn1c(SCc2nc(-c3cc(OC)ccc3OC)no2)nnc1-c1ccc(Cl)cc1	DT40 TDP1 no CPT 15µM, DT40 TDP1 CPT 13µM (no result: HT1080-NT tox, IL1B secr inh, HT1080 IDH1KD tx, ELG1 DNA repair)
Cc1cccc(C)c1NC(=O)c1csc2c1CCCC2	DT40 TDP1 no CPT 5.2µM, DT40 TDP1 CPT 3.7µM (no result: HT1080-NT tox, IL1B secr inh, HT1080 IDH1KD tx, ELG1 DNA repair)
COC(=O)C1CCN(Cc2ccc3c(c2)CN(C(=O)c2cc(C)on2)CCO3)CC1	none (no result: HT1080-NT tox, IL1B secr inh, HT1080 IDH1KD tx, ELG1 DNA repair)
COc1cccc(CNC(=O)C2CCN(c3nn4c(=O)cc(C)nc4s3)CC2)c1	none
COC(=O)Cc1ccc(NC(=S)NCCC(C)C)cc1	none
O=C(Nc1cccc(Cl)c1)Nc1cc(S(=O)(=O)N2CCCCC2)ccc1Cl	DT40 TDP1 no CPT inconclusive, HT1080-NT tox inconclusive, DT40 TDP1 CPT inconclusive, IL1B secr inh -88, HT1080 IDH1KD tx 26µM, ELG1 DNA repair inconclusive
Cc1ccc(-c2cnc(SCC(=O)N3CCCc4ccccc43)n2C)cc1	IL1B secr inh -50
CC(C)Cc1ccc(-c2cc3nc(NCCCn4ccnc4)ccn3n2)cc1	DT40 TDP1 no CPT inconclusive, HT1080-NT tox 16µM, DT40 TDP1 CPT inconclusive, HT1080 IDH1KD tx inconclusive (no result: ELG1 DNA repair)
CNc1cc(Cl)nc(SC)n1	none
CCOC(=O)C1=C(C)NC(C)=C(C(=O)OCC)C1c1ccc([N+](=O)[O-])s1	DT40 TDP1 no CPT 10.3µM, HT1080-NT tox inconclusive, DT40 TDP1 CPT 14.6µM, HT1080 IDH1KD tx inconclusive, ELG1 DNA repair inconclusive
O=C(C1CCCN(c2ncnc3c2nc2n3CCCCC2)C1)N1CCN(c2ccccc2)CC1 (stereo unspecified)	DT40 TDP1 no CPT 2.06µM, DT40 TDP1 CPT inconclusive, ELG1 DNA repair inconclusive
C=CCOc1ccc(CC(=O)O)cc1Cl	none (no result: HT1080-NT tox, IL1B secr inh, HT1080 IDH1KD tx, ELG1 DNA repair)
COCCCNc1nc2ccccc2nc1NS(=O)(=O)c1ccc(Cl)cc1	DT40 TDP1 no CPT inconclusive, DT40 TDP1 CPT inconclusive
CC(C)CCNC(=S)Nc1ccc([N+](=O)[O-])cc1	DT40 TDP1 no CPT inconclusive, HT1080-NT tox inconclusive, DT40 TDP1 CPT inconclusive, IL1B secr inh -71, HT1080 IDH1KD tx inconclusive, ELG1 DNA repair inconclusive
COCCNC(=O)C1Cc2c(-c3cccc(NC(C)=O)c3)ccnc2O1 (stereo unspecified)	DT40 TDP1 no CPT inconclusive, DT40 TDP1 CPT inconclusive (no result: ELG1 DNA repair)
Cc1cccc(N2CCN(C(=O)CCc3c(C)nc4c(c3C)c(=O)n(C)c(=O)n4C)CC2)c1C	DT40 TDP1 no CPT inconclusive (no result: HT1080-NT tox, IL1B secr inh, HT1080 IDH1KD tx, ELG1 DNA repair)
COc1cc2c3c(c1)C(C)CC(C)(C)N3C(=O)C2=O (stereo unspecified)	DT40 TDP1 no CPT 5.2µM, DT40 TDP1 CPT 2.6µM
Cc1ccc(S(=O)(=O)SCCCSS(=O)(=O)c2ccc(C)cc2)cc1	DT40 TDP1 no CPT 20.6µM, DT40 TDP1 CPT 18.4µM (no result: ELG1 DNA repair)
CCN(C(=O)c1c(-c2ccccc2Cl)noc1C)C1CCCCC1	DT40 TDP1 no CPT inconclusive, DT40 TDP1 CPT inconclusive
Cc1ccccc1NC(=O)N(O)C1(C#N)CCCCC1	none (no result: ELG1 DNA repair)
C/C(=N\NC(=O)c1c(Br)c(C)nn1C)c1ccc(NC(=O)C(C)Oc2ccc(Cl)cc2C)cc1 (stereo unspecified)	DT40 TDP1 no CPT inconclusive, HT1080-NT tox inconclusive, DT40 TDP1 CPT inconclusive, HT1080 IDH1KD tx inconclusive, ELG1 DNA repair inconclusive
Cc1ccccc1NC(=O)c1ccccc1O	DT40 TDP1 no CPT inconclusive, HT1080-NT tox inconclusive
N=c1n(Cc2ccccc2)c2ccccc2n1CC(O)COc1ccc(Cl)cc1Cl (stereo unspecified)	DT40 TDP1 no CPT 7.3µM, HT1080-NT tox 29µM, DT40 TDP1 CPT 21µM, IL1B secr inh -103, HT1080 IDH1KD tx 12µM, ELG1 DNA repair inconclusive
Cc1cc(C)cc(NC(=S)N2CCC(c3nc4ccccc4s3)CC2)c1	HT1080-NT tox inconclusive, DT40 TDP1 CPT inconclusive, HT1080 IDH1KD tx inconclusive
